Screening data (PubChem)
Compounds with a hit are over-represented: about 1.1% of the library has one in this group of screens.
AmpC inh detg: inhibitors of E. coli AmpC beta-lactamase with detergent; AmpC hydrolysis of nitrocefin, absorbance 480 nm, 0.01% Triton; Potency, µM (top dose mostly 114 µM), actives largely listed as inhibitors; actives 0.041% (n = 370,000); AID 485294; also: nearly all actives have a fitted effect of over 25% in size
Target sequence (P00811 whole entry, looked up): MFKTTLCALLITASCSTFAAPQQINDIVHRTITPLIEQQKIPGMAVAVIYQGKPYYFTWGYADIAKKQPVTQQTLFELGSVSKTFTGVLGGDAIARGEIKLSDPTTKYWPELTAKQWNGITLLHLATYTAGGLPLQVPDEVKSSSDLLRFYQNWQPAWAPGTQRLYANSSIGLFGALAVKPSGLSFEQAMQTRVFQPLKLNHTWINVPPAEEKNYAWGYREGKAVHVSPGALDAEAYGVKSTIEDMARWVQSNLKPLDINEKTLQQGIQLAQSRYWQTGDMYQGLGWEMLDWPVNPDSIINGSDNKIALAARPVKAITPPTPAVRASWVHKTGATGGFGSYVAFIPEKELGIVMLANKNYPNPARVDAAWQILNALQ
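20 mM phosphate pH 7.0 + 0.01% (detergent screen) or 0.0001% Triton X-100; 5.3 nM AmpC reagent; cpd preinc 15 min RT; nitrocefin (800 uM stock) to start; A480 q20 s × 4 min; Activity was normalised to no-enzyme and no-compound control wells.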
VACV Venus inh: vaccinia inhibition (Venus reporter); Vaccinia virus Venus reporter expression, fluorescence; Potency, µM (highest dose often 36.5 µM), most hits filed as inhibitors; actives 0.46% (n = 330,000); calls by dose curve; tested in A549 cells; also: nearly all actives have a fitted effect of over 30% in size
VACV mCherry inh: vaccinia inhibition (mCherry reporter). Potency, µM (highest dose often 36.5 µM), most hits filed as inhibitors. AID 720579. Vaccinia virus mCherry reporter infection, fluorescence. actives 0.63% (n = 310,000); calls by dose curve; tested in A549 cells; also: nearly all actives have a fitted effect of over 35% in size
AmpC inh no detg: blocks E. coli AmpC beta-lactamase in detergent-free assay; actives 0.52% (n = 330,000); P00811; Potency, µM (titrated, usually from 57.1 µM), usual class: inhibitors; AmpC nitrocefin hydrolysis, absorbance 480 nm, 0.0001% Triton; also: nearly all actives have a fitted effect of over 20% in size
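AmpC (5.3 nM in the dispensed reagent) in 20 mM phosphate pH 7.0 with 0.01% (detergent screen) or 0.0001% Triton X-100 was preincubated with compounds for 15 min at room temperature. Nitrocefin was then added from an 800 uM solution, and hydrolysis was followed at 480 nm.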
Hits are given with their value; n = inactive; u = inconclusive; x = no result given; ! = a repeat was not active. Unless noted, calls follow the shape of the dose curve; as a rule, active = well fitted curve in the direction sought with a large enough effect; inconclusive = small, poorly fitted or top-dose-only effect, or another doubt; inactive = no such curve, though single readings can be large; an effect the other way counts as inactive or inconclusive.

SMILES | AmpC inh detg | VACV Venus inh | VACV mCherry inh | AmpC inh no detg
C[C@@H]1CN(Cc2ccc3c(c2)CN(Cc2coc4ccccc4c2=O)CCO3)C[C@H](C)O1 | x | n | n | x
COC(=O)C1CCN(Cc2ccc3c(c2)CN(C(=O)c2cc(C)nc(C)n2)CCO3)CC1 | x | n | n | x
COc1cc(=O)n2c(c1C(=O)NC(C)c1ccco1)CCN(Cc1cc(C)ccc1C)CC2 (stereo not drawn) | x | n | n | x
OCCCNCc1cc2ccc(F)cc2nc1N1CCN(c2cccc(Cl)c2)CC1 | x | n | u | x
CCC(=O)N[C@@H]1c2ccccc2C2(CCN(Cc3cnc(N(C)C)s3)CC2)[C@H]1OC | x | n | n | x
COc1ccc(C(=O)N/N=C(\c2ccccc2)c2ccccn2)cc1 | n | u | 2.24µM | n
Cc1cc(CNC(=O)c2cnn(-c3ncc4c(n3)-c3ccccc3CCC4)c2C2CC2)on1 | x | n | n | x
Cc1cc(C)n(-c2nc3ccccc3c(=O)n2OCC#N)n1 | n | u | 2.5µM | n
Cc1ccc(C(C)C)c(OCc2ccc(C(=O)N/N=C/c3cccc(O)c3O)cc2)c1 | n | u | 10µM | 8.9µM
FC(F)(F)c1ccc(Cl)c(-n2c(-c3cc(-c4ccco4)[nH]n3)n[nH]c2=S)c1 | n | n | n | 4µM
CCc1ccc(C2C(C#N)=C(N)SC(N)=C2C#N)cc1 | n | n | n | 8.9µM
C/C(CC(=O)Nc1ccc(Cl)c(C(F)(F)F)c1)=N\NC(=O)c1cc2ccccc2cc1O | n | u | u | 10µM
CCCCCCC[C@@H](C/C=C/CCC(=O)N(C)C/C(=C/Cl)C/C(=C\C(=O)N1CC(OC)=CC1=O)OC)OC | x | u | 10µM | n
O=C1CS(=O)(=O)N(Cc2cccc(F)c2)c2ccc(Br)cc21 | n | n | n | n
O=Cc1cn(-c2ccccc2)nc1-c1ccccc1 | u | x | x | n
N#C/C(=C/c1ccc(-c2ccc(Br)cc2)o1)C(=O)NC1CCCCC1 | n | u | u | n
Cc1oc(-c2ccccc2NC(=O)c2ccsc2)nc1CN(C)CC1CC=CCC1 (stereo not drawn) | x | n | n | x
CC[n+]1c(/C=C/N(C)c2ccccc2)n(-c2ccccc2)c2ccc(-c3nc4ccccc4s3)cc21 | n | 4.47µM | u | n
Cc1ccc(C)c(NC(=S)Nc2cccnc2)c1 | n | n | n | n
CC[C@H](C)[C@@H]1NC(=O)CNC(=O)c2csc(n2)[C@H](C(C)(C)O)OC(=O)C(C)(C)[C@H](CCCC(C)(Cl)Cl)OC(=O)c2csc1n2 | x | 6.3µM | 5.6µM | x
COc1cccc(NC(=O)C/C(C)=N/NC(=O)c2ccccc2Cl)c1 | n | x | x | n
CN1CCCC(CNC(=O)c2cnn(-c3nccc(-c4cccs4)n3)c2C2CC2)C1 (stereo not drawn) | x | n | n | x
C=C1C(O)[C@@H]2O[C@]3(CC[C@H](/C=C/C(C)[C@@H]4CC(C)=CC5(O[C@H](C[C@@](C)(O)CO)CCC5O)O4)O3)CC[C@H]2O[C@@H]1C(O)CC(C)[C@H]1OC2(CCCCO2)CCC1C (stereo partly drawn) | x | 10µM | u | n
Cc1cccc(NC(=O)CCCCCN2C(=O)c3ccccc3C2=O)n1 | n | n | x | 7.1µM
N#CC1=C(N)Oc2cc(N)ccc2C1c1ccc(F)cc1 (stereo not drawn) | n | x | x | n
SMILES | AmpC inh detg | VACV Venus inh | VACV mCherry inh | AmpC inh no detg
Cc1oc(-c2ccccc2NC(=O)c2cccnc2)nc1CNC(=O)c1ccc(N(C)C)cc1 | x | n | n | x
CCN=c1scc(C)n1/N=C/c1ccc(O)c(O)c1O | n | n | n | 10µM
Cc1onc(-c2ccccc2Cl)c1C(=O)N[C@@H]1C(=O)N2[C@@H]1SC(C)(C)[C@@H]2C(=O)O | 0.35µM | n | n | 0.79µM
C[C@]12CC[C@H](O)C[C@H]1CC[C@@H]1[C@@H]2C[C@@H](O)[C@]2(C)[C@@H](C3=CC(=O)OC3)CC[C@]12O | n | 1.1µM | 1.1µM | n
C[N+]1(CC(=O)c2ccccc2)CCc2ccccc2C1 (stereo not drawn) | x | n | n | x
Cc1c(C(=O)NCC(C)(C)N2CCOCC2)cnn1-c1ncc2c(n1)-c1ccccc1CCC2 | x | n | n | x
Nc1ccc2c(c1)C=C/C2=C\c1ccccc1 | x | n | n | x
C=CCNC(=O)c1onc(CSc2cc(C)cc(C)c2)c1C(=O)NCC=C | n | x | 3.2µM | n
COc1ccc(CNC(=O)COC(=O)c2cc(-c3ccco3)nc3ccccc23)cc1 | n | x | x | 10µM
CC(C)(C)c1ccc(C(=O)C[n+]2ccccc2Cl)cc1 | x | n | n | x
Cn1c(SCC2CCCO2)nnc1C1CCN(Cc2ccccc2O)CC1 (stereo not drawn) | x | n | n | x
COC(=O)C1CCN(Cc2ccc3c(c2)CN(C(=O)c2cc4ccccc4n2C)CCO3)CC1 | x | n | n | x
C[C@@H]1CN([C@@H](C)CO)S(=O)(=O)c2ccc(C#CC3CCCCC3)cc2O[C@@H]1CN(C)Cc1cccnc1 | x | 10µM | u | x
O=C(O)c1nn(CCOc2c(Cl)cccc2Cl)c(=O)c2ccccc12 | n | n | 11µM | n
Cc1cccc(-c2nc(CS(=O)CC(=O)N3CCc4ccccc4C3)c(C)o2)c1 (stereo not drawn) | u | n | n | n
CC(=O)OC1CC[C@]2(C)C(CCC3C2CC[C@]2(C)C(C4=CC(=O)OC4)C(OC(C)=O)CC32O)C1 (stereo partly drawn) | x | 1.1µM | 1µM | x
COc1cccc(/C=N/NC(=O)C(=O)N2CCCCCC2)c1O | n | n | 13µM | n
O=c1oc(C2(O)CCCCC2)cc2ccc(-c3ccc4[nH]ccc4c3)cc12 | x | n | 0.631µM | n
Cc1cccc(CNC(=O)c2cnn(-c3nccc(-c4cc(C)sc4C)n3)c2C)n1 | x | n | n | x
CC(C)C[C@H](CO)N(Cc1ccccc1)S(=O)(=O)N(Cc1ccccc1)[C@@H](CO)CC(C)C | x | u | 14.1µM! | n
C[C@@]12C(=O)OC(=O)[C@]1(C)C1CCC2O1 | u | 1.26µM | 1.12µM | n
CCOC(=O)c1ccc(NC(=O)c2nc[nH]c2C(=O)N[C@@H](Cc2ccccc2)C(=O)OC(C)(C)C)cc1 | n | u | 13µM | n
Cc1cccc(CN2CCc3nnc(C(C)NC(=O)C4CCOCC4)n3CC2)c1 (stereo not drawn) | x | n | n | x
Cc1ccc(S(=O)(=O)CCSc2nc(C)cc(C)c2C#N)cc1 | n | 10µM | 10µM | n
Cc1cc(NC(=O)CSCC(=O)OCC(=O)c2cccc(Br)c2)no1 | n | x | x | 32µM
Cc1ccc(-c2nc(CS(=O)(=O)CC(=O)N3CCc4ccccc4C3)c(C)o2)cc1 | u | n | u | 40µM
O=C(NCCc1c[nH]c2ccccc12)c1ccc2c(c1)OCO2 | n | n | n | n
CCCNC(=O)c1ccc2c(=O)c(O)c(-c3ccc(C)cc3)[nH]c2c1 | n | u | 13µM | n
COc1ccccc1CNc1ncnc2sc(C(=O)N3CCN(C)CC3)c(C)c12 | x | n | n | x
Cc1cc(Nc2cccc(C(F)(F)F)c2)nc2ccc(NC(=O)c3cccnc3)cc12 | n | 11µM | 10µM | x
